Compounds with a hit are over-represented: about 1.1% of the library has one in this group of screens.
MBNL1 CUG block = MBNL1-poly(CUG) RNA binding inhibition; Potency, µM (top dose mostly 57.5 µM), inactives show at the highest dose activity change, negative = inhibition, hits mostly inhibitors; TR-FRET MBNL1-His/biotin-(CUG)12 binding, 665/545 ratio; actives 0.036% (n = 280,000); active = well fitted inhibition curve with a large enough effect in the signal ratio, with a control signal flat, not every such curve was filed as active; inconclusive = small, poorly fitted or top-dose-only effect, or effect the other way, or a change in a side signal; inactive = no such curve, though single readings can be large or run the other way; the % refers to the signal ratio; also: potency is read from the fitted curve at half-maximal effect; % is scaled to controls: 0 for no effect and ±100 for the full control effect
Target sequence (Q9NR56 whole entry, looked up): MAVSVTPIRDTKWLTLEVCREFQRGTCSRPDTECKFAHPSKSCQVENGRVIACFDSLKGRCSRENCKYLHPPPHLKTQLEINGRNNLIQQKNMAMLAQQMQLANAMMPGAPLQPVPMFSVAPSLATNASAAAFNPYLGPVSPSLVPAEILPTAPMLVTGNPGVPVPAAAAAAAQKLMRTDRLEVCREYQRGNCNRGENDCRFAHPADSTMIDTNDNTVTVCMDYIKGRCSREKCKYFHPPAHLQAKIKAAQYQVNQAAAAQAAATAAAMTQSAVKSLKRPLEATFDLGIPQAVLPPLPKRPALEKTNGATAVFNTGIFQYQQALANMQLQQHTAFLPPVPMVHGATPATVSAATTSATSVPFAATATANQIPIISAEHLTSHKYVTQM
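Compounds (final 92 nM to 58 uM) are added to His-tagged MBNL1 and biotin-(CUG)12, then terbium anti-His antibody and streptavidin-XL665 (5 nM final). After 60 min at room temperature, the 665/545 nm ratio is read.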
LMNA splice mod = modulators of lamin A splicing | HeLa LMNA splicing GFP/RFP minigene ratio, 48 h | Potency, µM (highest dose often 46.1 µM), for inactives: at the top dose ratio change, negative = inhibition, most hits filed as inhibitors | actives 0.01% (n = 200,000) | AID 1487; active = well fitted inhibition curve with a large enough effect in the signal ratio, with a control signal flat, not every such curve was filed as active; inconclusive = small, poorly fitted or top-dose-only effect, or effect the other way, or a change in a side signal; the % refers to the signal ratio; also: potency is read from the fitted curve at half-maximal effect; % is scaled to controls: 0 for no effect and ±100 for the full control effect
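S3 HeLa stable clones carrying a lamin A-EGFP splicing minigene plus DsRed2 were seeded at 600 cells/well in Opti-MEM with 2% FBS, pin-dosed and incubated 48 h at 37°C. Acumen cytometry (488 nm) gave the GFP/RFP total-intensity ratio.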
CBFb RUNX1 block = blocks binding between human CBF-beta and RUNX1; Q01196+Q13951; AlphaScreen CBFb-His/RUNX1-biotin binding, biochemical; Potency, µM (titrated, usually from 59.8 µM), for inactives: at the top dose activity, negative = inhibition, most hits filed as inhibitors; 230,000 tested, under 10 active; AID 1477; also: % of control where 0% means no effect
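Bead-based AlphaScreen assay; binding partners His-tagged CBF-beta and biotinylated RUNX1 at 30 nM each. Compound exposure 15 min after a 20-min protein preincubation; bead step 90 min; all steps at room temperature.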
HTT cytoprotect = protects HTT-Q103 PC12 cells, measured by ATP | PC12 HTT-Q103 induced, cytoprotection, ATP luminescence, 40 h | Potency, µM (titrated, usually from 56.4 µM), without a hit: cytoprotection (ATP increase), actives largely listed as activators | actives 0.14% (n = 230,000) | AID 1471; also: potency is read from the fitted curve at half-maximal effect; % of control where 0% means no effect; nearly all actives have a fitted effect of over 45% in size
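Compounds added alongside 100 nM tebufenozide, which induces toxic Q103 huntingtin exon 1-GFP in stable PC12 cells; surviving cells quantified by luminescent ATP measurement. Medium: phenol red-free DMEM, 5% equine and 5% calf serum.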
NPSR antag = antagonists of human neuropeptide S receptor cAMP signaling | Q6W5P4 | CHO-NPSR cells, cAMP TR-FRET, antagonist mode | Potency, µM (series often up to 38.3 µM), without a hit: top-dose activity change, negative = inhibition, most hits filed as inhibitors | actives 1% (n = 220,000); also: potency is read from the fitted curve at half-maximal effect; % is scaled to controls: 0 for no effect and ±100 for the full control effect; nearly all actives have a fitted effect of over 50% in size
Target sequence (Q6W5P4 whole entry, looked up): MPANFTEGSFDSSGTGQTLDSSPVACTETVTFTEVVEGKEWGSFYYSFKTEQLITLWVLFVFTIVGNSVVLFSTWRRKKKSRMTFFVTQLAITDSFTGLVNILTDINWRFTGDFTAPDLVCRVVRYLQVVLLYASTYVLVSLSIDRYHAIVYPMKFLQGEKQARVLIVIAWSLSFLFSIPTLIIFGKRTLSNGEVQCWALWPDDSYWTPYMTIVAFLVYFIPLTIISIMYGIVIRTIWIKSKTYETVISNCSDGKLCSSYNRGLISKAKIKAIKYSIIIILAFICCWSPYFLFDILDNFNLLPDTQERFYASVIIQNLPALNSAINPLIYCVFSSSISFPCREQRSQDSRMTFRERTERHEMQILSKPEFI
HttQ103 aggreg = reduces HttQ103-GFP aggregates in PC12 cells; Potency, µM (highest dose often 46.1 µM), for the others: at the highest dose activity change, negative = inhibition, hits mostly inhibitors; PC12 HttQ103-GFP aggregates, Acumen cytometry, 40 h; actives 1.1% (n = 220,000); also: potency is read from the fitted curve at half-maximal effect; % is scaled to controls: 0 for no effect and ±100 for the full control effect; nearly all actives have a fitted effect of over 60% in size
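Compounds (qHTS titration) were added to PC12 cells expressing an ecdysone-driven HTT exon 1 Q103–GFP fusion after induction with 100 nM tebufenozide. Aggregate formation was measured as GFP objects in cell lysates.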
* = called active by the depositor; ? = inconclusive; · = no result given; [ ] = remark or other dose. Unless noted, calls follow the shape of the dose curve; as a rule, active = well fitted curve in the direction sought with a large enough effect; inconclusive = small, poorly fitted or top-dose-only effect, or another doubt; inactive = no such curve, though single readings can be large; an effect the other way counts as inactive or inconclusive.

SMILES	MBNL1 CUG block	LMNA splice mod	CBFb RUNX1 block	HTT cytoprotect	NPSR antag	HttQ103 aggreg
CC(C)CO/N=C1/C[C@@H](O)[C@@H](O)[C@@H]2[C@@H]3C(=O)N([C@@H](C)c4ccccc4)C(=O)[C@H]3CC[C@H]12	·	·	6%[13.1 µM]	?	·	·
Cc1nn(CCC(=O)Nc2ccc(Cl)cc2)c(C)c1S(=O)(=O)N1CCCCC1	·	11%[46 µM]	·	·	·	·
COc1ccc(-n2c(-c3ccc(Br)cc3)c[n+]3c2CCc2ccccc2-3)cc1	-9%	?	-15%	-13%[10 µM]	15%	13µM*
CCc1c(C)nc2ccc(Br)cc2c1SCCC#N	·	?	10%	31%[10 µM]	-28%	7.9µM*
CN(C)c1ccnc2sc(C(N)=O)c(N)c12	?	26%	1%	26%	-6%[46.1 µM]	1.6µM*
N#CCCn1c(=O)c(-c2ccc(F)cc2)nc2cnc(Oc3cccc(Cl)c3)nc21	·	·	·	3.2µM*	·	·
CSc1ncc(C(=O)Nc2ccc(C)c(Cl)c2)c(-c2ccccc2)n1	·	-12%[46 µM]	·	·	·	·
N[C@@H](CC1=CS(=O)(=O)c2ccc(Cl)cc21)C(=O)O	·	·	·	4%[10 µM]	·	·
COCCNC(=O)CCc1nnc(Cc2ccc(-c3ccccc3)cc2)o1	-1%	4%[46 µM]	-1%	28%[10 µM]	-6%	5%[9.22 µM]
O=c1cc(-c2c(F)c(F)c(F)c(F)c2F)oc2c(F)c(F)c(F)c(F)c12	6%	?	7%	-146%	3.2µM*	?
O=C(N/N=C/c1cc2c3c(c1O)CCCN3CCC2)c1ccccc1O	?	?	·	·	-11%	0.89µM*
O=c1ccn([C@@H]2O[C@@H](COP(=O)(O)OP(=O)(O)O)[C@H](O)[C@@H]2O)c(=O)[nH]1	·	·	·	-7%[1.9 µM]	·	·
COc1ccc2c(c1)c1ncn(Cc3ccco3)c(=O)c1n2C	?	-9%[0.0737 µM]	2%	-29%	-9%[46.1 µM]	10µM*
COC(=O)C1=C(C)NC(C)=C(C(=O)OCCN(C)Cc2ccccc2)C1c1cccc([N+](=O)[O-])c1 (configuration not stated)	-12%	?	?	-40%	10µM*	-38%
O=C(Nc1cccc(O)c1)c1cccc(S(=O)(=O)N2CCCC2)c1	-11%	-13%	4%	2.8µM*	-12%[46.1 µM]	-17%
COc1ccc(OCc2n(CC(=O)OC3CC(C)CCC3C(C)C)c3ccccc3[n+]2C)cc1 (configuration not stated)	-3%	·	2%	-50%[10 µM]	10µM*	-19%[9.22 µM]
COc1ccc(OCC(=O)Nc2ccc(NC(=O)c3cccs3)cc2)cc1	0%	·	·	·	·	·
COc1cc2c(cc1O)CC[C@@H]1[C@@H]2CC[C@@]2(C)[C@H](O)CC[C@H]12	·	·	·	-42%[1.9 µM]	·	·
COc1ccccc1-c1ccc(SCc2ccc([N+](=O)[O-])cc2)nn1	25%	7%[1.84 µM]	-1%	4%	?	1%
CCOc1ccc(-n2c(-c3ccc(Br)cc3)c[n+]3c2CCCCC3)cc1	-6%	10%[9.22 µM]	3%	-93%	1%	?
CCOC(=O)c1cc([N+](=O)[O-])c([N+](=O)[O-])cc1NC(C)=O	?	?	2%	·	10µM*	13%
O=c1c2ccccc2oc2cc(O)c([C@@H]3COC[C@@H](CO)[C@@H](O)[C@@H](O)[C@H]3O)c(O)c12	·	·	·	-7%	·	·
COc1ccc(OC)c(-c2c3cc(O)c(=O)cc-3oc3cc(O)c(O)cc23)c1	·	?	·	·	-26%	5µM*
O=C(/C=C\c1cccs1)c1c(O)ccc2ccc(=O)oc12	?	?	-1%	12%[10 µM]	-25%	11µM*
CC[C@H]1OC(=O)[C@H](C)C(=O)[C@H](C)[C@@H](OC2O[C@H](C)C[C@H](N(C)C)[C@@H]2O)[C@@](C)(OC)C[C@@H](C)C(=O)[C@@H](C)C2N(CCCCn3cnc(-c4cccnc4)c3)C(=O)O[C@@]21C (some centres not stated)	·	·	·	-19%	·	6%
SMILES	MBNL1 CUG block	LMNA splice mod	CBFb RUNX1 block	HTT cytoprotect	NPSR antag	HttQ103 aggreg
CCc1nnc(NC(=O)CSc2nc(-c3ccccc3)cc(-c3ccc(OC)cc3)c2C#N)s1	·	-1%	?	22%[10 µM]	7.9µM*	3%
O=C1ON=C(c2ccccc2)/C1=C/c1ccc(-c2ccccc2[N+](=O)[O-])o1	12%	?	?	·	7.9µM*	-15%
Cc1c(CNC2CCCC2)c(C(=O)O)c(C)n1Cc1ccccc1	3%	-10%	3%	115%[10 µM]	17%	0.79µM*
CCN1CCN(Cc2ccc(NC(=O)c3ccc(C)c(NC(=O)c4nccnc4N)c3)cc2C(F)(F)F)CC1	?	·	?	4%[10 µM]	-4%	2.8µM*
CCOC(=O)/C=C/S(=O)(=O)c1ccc(NC(C)=O)cc1	-6%	?	-4%	-162%	?	4µM*
COc1ccccc1-n1c(-c2ccccc2)c[nH]c1=S	-3%	-7%[46 µM]	-14%	8%[10 µM]	-6%	-10%
COc1cc2c3cc1Oc1c(OC)c(OC)cc4c1[C@@H](Cc1ccc(O)c(c1)Oc1ccc(cc1)C[C@@H]3N(C)CC2)CN(C)C4	·	·	·	1%[10 µM]	·	·
COc1ccc([C@]23Cc4cc(C#N)ccc4C(O2)c2c(cc(C)n(-c4ccccc4)c2=O)O3)cc1	17%[11.5 µM]	·	·	·	·	·
O=C(O)[C@H]1C[C@H](C(=O)O)N1	·	·	·	-5%[1.9 µM]	·	·
Cc1cccc(/C=N/Nc2ccc3ccccc3n2)c1	2%	?	7%	-51%[10 µM]	?	?
Oc1ccc2ccccc2c1N=Nc1ccccc1F	3%	·	?	4%[10 µM]	5%	4%[9.22 µM]
N=c1c2c(n(Cc3ccc(Cl)cc3)c3c1CCC3)CCC2	-5%	?	-1%	-74%	11%[46.1 µM]	?
COC(=O)c1scc(-c2ccc(C)cc2)c1S(=O)(=O)N1CCN(c2cccc(OC)c2)CC1	·	-11%[46 µM]	·	·	·	·
COc1ccc(C(=O)[C@]2(C)C=C(c3ccc(OC)cc3)[C@H](C)C2)cc1	·	·	-7%	35µM*	·	·
Cc1ccc(C(=O)NNC(=O)Cn2nnc3ccccc32)cc1	9%	·	7%	10%[10 µM]	-3%	11%[9.22 µM]
COc1ccc(CC(=O)Nc2ccc3c(c2)CCC3)cc1OC	5%	?	-4%	2%	?	13µM*
CC1(C)CC(N2CCN(c3ccccc3)CC2)=CC(=[N+]2CCCC2)C1	-2%	?	-5%	-36%[10 µM]	-4%[46.1 µM]	4µM*

Screens deposited in PubChem by National Center for Advancing Translational Sciences (NCATS).
